# Bioassay records (PubChem BioAssay)
# RORg inh: inhibitors of mouse ROR gamma transcriptional activity | P51450 | Drosophila S2 Gal4-RORgamma UAS-luciferase reporter, 20 h | Potency, µM (titrated, usually from 53.6 µM), inactives show top-dose activity change, negative = inhibition, hits mostly inhibitors | actives 5.4% (n = 310,000) | AID 2551; also: potency is read from the fitted curve at half-maximal effect; nearly all actives have a fitted effect of over 60% in size
# Target sequence (P51450 whole entry, looked up, the tested form may be a part): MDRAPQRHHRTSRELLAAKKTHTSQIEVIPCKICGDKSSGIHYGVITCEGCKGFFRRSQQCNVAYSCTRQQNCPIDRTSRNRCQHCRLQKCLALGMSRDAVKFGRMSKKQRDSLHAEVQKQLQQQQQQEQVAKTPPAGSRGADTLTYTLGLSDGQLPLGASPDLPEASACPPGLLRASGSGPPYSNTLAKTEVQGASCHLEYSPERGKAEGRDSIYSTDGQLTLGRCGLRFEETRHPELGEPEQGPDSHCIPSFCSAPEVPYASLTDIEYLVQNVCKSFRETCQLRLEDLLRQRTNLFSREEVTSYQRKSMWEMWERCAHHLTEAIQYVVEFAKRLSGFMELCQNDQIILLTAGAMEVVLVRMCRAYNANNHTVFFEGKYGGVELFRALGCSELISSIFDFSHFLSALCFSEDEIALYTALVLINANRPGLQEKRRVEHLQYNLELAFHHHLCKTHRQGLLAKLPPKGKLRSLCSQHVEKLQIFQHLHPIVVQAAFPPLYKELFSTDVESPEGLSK
#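 Stable Schneider cell line, Gal4 DNA-binding domain fused to ROR gamma, UAS-luciferase. Cmpd 1 hr RT → CuSO4 700 uM final → 20 hr RT → luciferase reagent 10 min → luminescence.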
# VP16 counter: inhibits Gal4-VP16 luciferase reporter, ROR gamma counter-screen. Drosophila S2 Gal4-VP16 UAS-luciferase, luminescence, 20 h. Potency, µM (highest dose often 53.6 µM), for the others: at the top dose activity, negative = inhibition, usual class: inhibitors. AID 2546. actives 3.5% (n = 310,000);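 also: Gal4-VP16 expression switched on by copper sulfate through the metallothionein promoter; potency is read from the fitted curve at half-maximal effect; nearly all actives have a fitted effect of over 50% in size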
# B2AR arrestin: beta2AR (human) beta-arrestin recruitment activity. beta-arrestin recruitment to beta2AR, cell-based reporter. Potency, µM (top dose mostly 46.1 µM), inactives show top-dose activation, most hits filed as activators. actives 0.02% (n = 330,000). AID 492947;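 also: potency is read from the fitted curve at half-maximal effect; 0% = DMSO controls and full agonism = EC100 isoproterenol or metaproterenol; nearly all actives have a fitted effect of over 65% in size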
# ELG1 DNA repair: ELG1-dependent DNA repair inhibition; actives 2.3% (n = 330,000); HEK293T ELG1-luciferase reporter, luminescence, 16 h; DNA damage induced by 5-fluorouridine; Potency, µM (top dose mostly 46.1 µM), without a hit: at the highest dose activity change, negative = inhibition, most hits filed as inhibitors; also: potency is read from the fitted curve at half-maximal effect; nearly all actives have a fitted effect of over 55% in size
#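 Cells (2,000 per well) received 5-fluorouridine plus test compound or DMSO and were incubated 16 hr at 37 °C, 5% CO2. Luciferase activity was read by luminescence 30 min after ONE-Glo addition; signal suppression marked inhibition of damage-induced ELG1 function.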
# TSHR antagonist: human thyrotropin receptor antagonism. activity change, negative = inhibition, % at 11.5 µM. P16473. actives 0.2% (n = 330,000). TSHR-expressing cells, TSH-stimulated cAMP HTRF, 2 h; active compounds read low;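 active = activity change below a set negative limit, meaning inhibition stronger than a set level, cut at about -70% in these data; inconclusive = activity change between two set negative limits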
#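 Cell-based HTRF cAMP assay; TSHR cells + compound, TSH EC80 (4nM final), 2 h, 37 deg C. Lysis with anti-cAMP cryptate and cAMP-d2, 30 min RT, read 665/620 nm.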
# An asterisk follows results filed as active; ? = inconclusive; / = not tested or not shown; [ ] = remark or other dose. Only some compounds are listed: those with a hit (about 7.5% of all), similar ones and a draw of the others. Unless noted, calls follow the shape of the dose curve; as a rule, active = well fitted curve in the direction sought with a large enough effect; inconclusive = small, poorly fitted or top-dose-only effect, or another doubt; inactive = no such curve, though single readings can be large; an effect the other way counts as inactive or inconclusive. Unless noted, % is scaled to controls: 0 for no effect and ±100 for the full control effect.
SMILES,RORg inh,VP16 counter,B2AR arrestin,ELG1 DNA repair,TSHR antagonist
CCCCOc1ncnc2c1[nH]c1ccc(F)cc12,?,7.9µM*,-1%,?,-32
O=C(c1cnn2c(C(F)(F)F)cc(-c3cccs3)nc12)N1CCN(C(c2ccccc2)c2ccccc2)CC1,?,-3%,0%,5.8µM*,-3
COc1cccc(C2=NN(C(=O)c3cccs3)C(O)(C(F)(F)F)C2)c1 (centres undefined),27%,3%[10 µM],0%,?,18
CN(Cc1ccccc1)C(=O)c1ccc(NC(=O)Cc2cccc(NC(=O)C3CCCN(C(=O)C4CCCC4)C3)c2)cc1 (centres undefined),/,/,4%,?,13
COc1ccc(C(=O)Nc2ccccc2C(=O)Nc2ccncc2)cc1,-13%,-13%,0%,?,-16
S=C(NCc1ccco1)N/N=C/c1ccncc1,16µM*,?,0%,5%,6
O=c1cc(Nc2ccc3c(c2)OCCO3)[nH]c(=O)n1-c1ccc(Br)cc1,?,-11%,0%,-11%,9
Cc1c(Cl)cccc1N/C(SCC(=O)N1CCCCCC1)=C(/C#N)c1nc2ccccc2s1,8.9µM*,-23%,0%,?,-4
CCOC(=O)c1cnc2cc(-c3ccc(C)cc3)nn2c1-c1ccccc1,-9%,-11%,0%,-1%,8
O=C(NNC(=S)Nc1ccc(Cl)cc1Cl)c1cccnc1,/,/,0%,?,-7
O=C(N/N=C/c1c(Cl)cccc1Cl)c1ccc(F)cc1,11µM*,-1%,-1%,26%,-8
CCOc1ccc(C(CCc2ccccc2)NC(=O)c2ccccc2OC)cc1OCC (centres undefined),7.9µM*,?,0%,?,4
CCc1ccc2oc(-c3cccc(N)c3)nc2c1,10µM*,14µM*,-1%,?,-4
CC12C=C(/C=C/CCc3ccco3)C(C)(C1)[C@H](CCc1ccco1)CC2=O (some centres undefined),2%,-10%,/,/,/
O=C(c1cccc(S(=O)(=O)NCCOc2ccccc2)c1)N1CCN(c2ncccn2)CC1,?,-20%,-4%,23µM*,-20
Cc1ccc(CCNC(=O)c2cc(-c3ccncc3)nc3ccccc23)cc1,15%,1%,0%,?,-12
COc1ccc(C(=O)Nc2ccc3nc(N4CCOCC4)sc3c2)cc1OC,/,/,0%,?,-6
COc1ccc(-c2ncncc2-c2ccc(Cl)cc2)c(O)c1,?,-4%,0%,?,-6
COc1ccc(-c2nc3cnc(OCc4ccccc4)nc3n(CCC#N)c2=O)cc1,10%,0%,/,/,/
Cc1ccc(S(=O)(=O)NC(C)(C)CSc2nnc(Nc3ccccc3)s2)cc1,?,-7%,0%,23µM*,-13
O=C(COc1ccc2ccc(=O)oc2c1)Nc1nccs1,0%,-4%,0%,?,14
O=C(N/N=C\c1c(O)ccc2ccccc12)c1ccc(O)cc1,5µM*,5.6µM*,0%,-16%,-9
CNC1C(O)[C@@H]2OC(O[C@@H]3C(O)C(O)C(N)C[C@H]3N)C(N)C[C@H]2O[C@H]1O[C@@H]1OC(CO)C(N)C(O)C1O (some centres undefined),-7%,-5%,/,/,/
CCOC(=O)C1=C(C)N=C2SC(C(=O)OC)=CC(=O)N2C1c1ccc(OC)cc1 (centres undefined),1.8µM*,?,0%,?,3
c1ccc(N2CCN(c3nc(-c4ccccn4)nc4ccccc34)CC2)cc1,0.28µM*,1.6µM*,0%,?,-5
SMILES,RORg inh,VP16 counter,B2AR arrestin,ELG1 DNA repair,TSHR antagonist
CCN(CC)c1ccc(/C=N/Nc2nc(C)cc(C)n2)cc1,1µM*,13µM*,?,?,-14
CCOc1ccc2nc(NC(=O)c3cnc(C)cn3)sc2c1,1.8µM*,5.6µM*,0%,2%,-6
Cc1cccc(CNc2cc(-c3ccc(C(=O)N(C)C)cc3)ncn2)c1,19%,-10%,/,/,/
COc1ccc(CN(C)Cc2cc(=O)oc3cc(C)c(C(C)C)cc23)cc1OC,7%,5%,0%,18µM*,3
CCOc1ccc(/C=N/NC(=O)C2CCCC2)c(OCC)c1,-29%,4%,0%,-3%,-2
COCc1ccc(C(=O)NC2CCCN(Cc3ccccc3F)C2)o1 (centres undefined),5%,1%,0%,-8%,-5
Oc1ccc(COC2CCCC2)c2cccnc12,/,/,7%,/,-6
CCOc1ccc(NC(=O)CNC(=O)c2nn(-c3ccc(OC)c(OC)c3)c(=O)c3ccccc23)cc1,-1%,-6%,0%,-18%,2
COc1cc(NC(=O)c2cccnc2Sc2ccc(Cl)cc2)cc(OC)c1OC,?,0%,-1%,8.2µM*,3
COc1ccc2nc3c(c([Si](C)(C)C(C)(C)C)c2c1)Cn1c-3cccc1=O,13µM*,11µM*,/,/,/
O=C(COC(=O)C1CCN(c2ccc(C(F)(F)F)cn2)CC1)c1ccccc1,/,/,0%,?,2
CCOC(=O)/C(C)=N/NC(=O)c1ccc([N+](=O)[O-])cc1,-136%,-11%,0%,-4%,-6
O=C(N/N=C/c1ccc2nccnc2c1)c1ccccc1O,6.3µM*,?,0%,?,9
S=C(NCc1cccnc1)Nc1ccc(Cl)c(Cl)c1,?,?,0%,1%,-22
COc1cccc(/C=N/n2nnnc2N)c1OCc1ccccc1Cl,13%,6%,-1%,0%,15
Cc1ccc2nc(N/N=C\c3ccc([N+](=O)[O-])o3)nc(-c3ccccc3)c2c1,10µM*,1%,0%,21µM*,-4
COC(=O)c1ccc2c(=O)n(NC(=O)C(c3ccccc3)c3ccccc3)c(=S)[nH]c2c1,-25%,16%,0%,26µM*,-12
CC(C)CNS(=O)(=O)c1ccc(CCC(=O)N2CCN(Cc3ccccc3)CC2)cc1,12%,1%,0%,?,-4
COc1ccc(/C=C2\SC(=S)N(CCC(=O)Nc3cccc(O)c3)C2=O)cc1OC,?,?,0%,2%,-13
COc1ccccc1/C=N/NC(=O)C(C)Cn1cnc2ccccc21 (centres undefined),11µM*,6%,-1%,?,0
Cc1cc(C(=O)COC(=O)c2ccc[nH]c2=O)c(C)n1-c1ccc(F)cc1,10µM*,7.1µM*,0%,?,-9
C/C=C/C1Oc2ccc(OC)cc2N2C(=O)C(C)C(OCOC)C12 (centres undefined),0%[10 µM],0%[10 µM],/,/,/
O=C(NCc1ccccn1)c1ccc2ccccc2n1,3.5µM*,10µM*,0%,?,2
C/C(=N/NC(=O)CNS(=O)(=O)c1ccccc1)c1ccc(Br)cc1,12%,5%,0%,10%,-2
O=c1c(-c2ccc(F)cc2)nc2cnc(Oc3ccccc3)nc2n1Cc1cccs1,11%,-1%,/,/,/
CNC(=O)CS(=O)(=O)CC(=O)Nc1cc(OC(C)C)c(Cl)cc1Cl,11%,9%,-1%,4%,7
COC(=O)c1cc(=O)n(-c2ccc(F)cc2)c(=Nc2ccc(F)cc2)s1,?,16µM*,-1%,?,-6
CCN(CC)C(=S)Nc1ccc(Cl)c(Cl)c1,18µM*,?,-1%,-12%,-1
